Bioassay records from PubChem.
Shown are actives, neighbours in structure and some others; about 7% of the full set was active somewhere.
ATXN viability = cell viability loss in ATXN counter-screen | 400,000 tested, 0.49% active | Potency, µM (doses to about 56.7 µM), usual class: cytotoxic | S2 cells (HEK-293 line with an ATXN2-luciferase reporter) viability, CellTiter-Fluor protease fluorescence, 24 h | AID 651635; also: potency is read from the fitted curve at half-maximal effect; nearly all actives have a fitted effect of over 40% in size
DRD3 agonist = agonists of human D3 dopamine receptor; P35462; D3R DiscoveRx beta-arrestin cells, luminescence, 90 min; max activation, %; 410,000 tested, 0.58% active; AID 652048; in the data active = max activation above about 30%; also: 0% is about no effect
Target sequence (P35462 whole entry, looked up): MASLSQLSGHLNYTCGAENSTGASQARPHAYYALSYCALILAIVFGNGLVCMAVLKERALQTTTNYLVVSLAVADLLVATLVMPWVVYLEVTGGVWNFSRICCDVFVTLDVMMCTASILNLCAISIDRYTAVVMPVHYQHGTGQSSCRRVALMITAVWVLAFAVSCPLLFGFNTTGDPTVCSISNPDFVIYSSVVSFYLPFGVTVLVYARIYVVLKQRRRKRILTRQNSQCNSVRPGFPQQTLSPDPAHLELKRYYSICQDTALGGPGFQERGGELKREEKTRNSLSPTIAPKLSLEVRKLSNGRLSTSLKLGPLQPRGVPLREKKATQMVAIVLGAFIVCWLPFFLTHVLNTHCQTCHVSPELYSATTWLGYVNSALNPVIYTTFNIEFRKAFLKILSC
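Agonist-mode cell screen: cells plated at 1500/well and incubated overnight at 37 °C, then exposed to library compounds for 90 min at 37 °C. Detection reagent was added for 30–60 min at room temperature, and luminescence was read.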
IL-1B inflam inh = blocks inflammasome-driven IL-1 beta release; THP-1 LPS/ATP IL-1B secretion, AlphaLISA, 16 h; hits give low values; activity change, % at 57.5 µM; 360,000 tested, 4.7% active; AID 743279; in the data active = activity change below about -50%; inconclusive = mostly about -30% to -49%; also: % is scaled to controls: 0 for no effect and ±100 for the full control effect
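Secreted IL-1B measured by AlphaLISA bead assay after 16 h compound exposure of THP-1 cells; compounds (final up to 57.5 uM) added 1 h before LPS (250 ng/mL) and ATP (1.25 mM) stimulation; lower signal means less secretion.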
ATXN2 expr inh = ATXN2 expression inhibition | HEK-293 ATXN2-luciferase reporter, luminescence, 24 h | Potency, µM (highest dose often 57 µM), for the others: at the highest dose activity change, negative = inhibition, actives largely listed as inhibitors | 360,000 tested, 0.72% active | AID 1745845; also: potency is read from the fitted curve at half-maximal effect; % is scaled to controls: 0 for no effect and ±100 for the full control effect; nearly all actives have a fitted effect of over 55% in size
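qHTS (up to 57 uM final) was run with 24 h compound exposure of reporter cells at 37 °C. Each well was multiplexed: SteadyGlo luminescence measured ATXN2-luciferase expression after a fluorogenic Gly-Phe-AFC viability readout (25 uM final).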
Integrin act MD = integrin-mediated muscular dystrophy alleviation activation; alpha7betagal myoblasts, beta-gal FDG fluorescence, 48 h; Potency, µM (titrated, usually from 38.3 µM), without a hit: at the highest dose activation, actives largely listed as activators; 350,000 tested, 0.064% active;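 also: potency is read from the fitted curve at half-maximal effect; 100% = response of the positive control SU9516; nearly all actives have a fitted effect of over 60% in size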
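Alpha7betagal+/- myoblasts (passage 13) were plated 16-24 hr, then exposed to compounds (1:260 dilution of DMSO stock) for 48 hours at 37C. After MPER lysis, β-galactosidase reporter activity was read as FDG fluorescence (ex 480/em 540) after 30 minutes.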
D3 antag = antagonists of human D3 dopamine receptor | AID 652054 | max response, negative = inhibition, % | D3R cells, DiscoveRx beta-arrestin luminescence, antagonist mode; hits give low values | P35462 | 360,000 tested, 2.5% active; in the data active = max response below about -50%; inconclusive = no clear call, values can overlap the other calls; also: % is scaled to controls: 0 for no effect and ±100 for the full control effect
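Cells plated overnight at 1500 cells/well, then exposed to library compounds with dopamine controls for 90 minutes at 37 degrees C. DiscoveRx reagent added for 30–60 minutes at room temperature; luminescence read, quantitative HTS format.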
The depositor's hits bear a star; i = inactive; ? = inconclusive; / = not tested or not shown; [ ] = another dose, or the depositor's remark. Unless noted, calls follow the shape of the dose curve; as a rule, active = well fitted curve in the direction sought with a large enough effect; inconclusive = small, poorly fitted or top-dose-only effect, or another doubt; inactive = no such curve, though single readings can be large; an effect the other way counts as inactive or inconclusive.

SMILES | ATXN viability | DRD3 agonist | IL-1B inflam inh | ATXN2 expr inh | Integrin act MD | D3 antag
O=C(Nc1cccc(S(=O)(=O)N2CCOCC2)c1)c1ccc(Cl)c([N+](=O)[O-])c1 | i | -7.5 | -98.7* | -38.0% | -1.8% | -16.0
Cn1nnc2c(sc3nc(N4CCOCC4)c4c(c32)CCCC4)c1=O | i | 0.3 | -12.6 | -22.3% | -9.9% | i
CCOc1cc(/C=C/C(=O)O)ccc1OCCO | i | -6.5 | 2.2 | / | 0.0% | -4.8
CCOC(=O)c1cc(C#N)c(N2CCCC2)nc1-c1ccccc1 | ? | 5.0 | 0.6 | -8.0% | -24.7% | 0.0
O=C(c1ccccc1)N1CCN(CC2CC=CCC2)CC1 (stereo not given) | i | -4.3 | -22.6 | 0.4% | 2.5% | -60.2*
Cc1ccc(C(C)C)cc1OCC(=O)N/N=C/c1ccc2c(c1)OCCO2 | i | 48.1* | 9.2 | -6.9% | -12.1% | 13.8
CC1=C(C)CS(=O)N(c2ccc(S(N)(=O)=O)cc2)C1 (stereo not given) | i | 0.8 | -92.9* | 2.3% | 3.6% | ?
O=C(NCCSCc1ccc(Cl)cc1Cl)c1ccc(CN2CCOCC2)cc1 | i | -8.1 | -50.7* | -20.7% | -21.3% | -26.4
CCOc1ccc(C(=O)N2CCC(c3nc(-c4ccc(S(=O)(=O)N5CCCC5)cc4)no3)CC2)cc1 | / | 13.6 | / | / | / | /
Fc1ccc(CNC(=S)Nc2ccc(Cl)cc2Cl)cc1 | i | 0.6 | -100.4* | -3.5% | -26.5% | 8.6
Cc1cccc(OCCn2cnc(Cl)c2Cl)c1 | i | 2.4 | -51.9* | 6.3% | 27.3% | 8.9
Cc1c(C(=O)Nc2cccc(Cl)c2)c2ccccn2c1CCc1ccncc1 | ? | -10.5 | -189.2* | ? | -29.4% | 3.2
COCCNC(=O)C(=O)NNS(=O)(=O)c1ccc(Cl)cc1 | i | 1.1 | 20.6 | 7.8% | -6.2% | 5.8
Cc1cccc(C(O)c2ncc(-c3ccc(Cl)cc3)[nH]2)c1C (stereo not given) | 22.4µM* | 1.8 | -7.1 | -31.7% | / | -9.9
Cc1c(C(=O)N2CCCC2)sc2ncnc(NCCc3ccccn3)c12 | i | / | / | / | / | /
C/C(=N\NC(=O)c1ccc(N/N=C(\C)c2ccncc2)cc1)c1ccncc1 | i | -1.7 | -82.1* | -7.4% | 0.5% | 16.3
Cc1cccc(OCC(=O)NNC(=O)c2cccs2)c1 | i | -4.8 | -12.8 | -10.2% | -10.1% | -2.7
COc1ccc(CNC(=O)C(c2ccncc2)N(C(=O)Cc2cccs2)c2ccccc2)cc1 (stereo not given) | i | 4.4 | 2.2 | -3.3% | -5.0% | 8.8
COc1ccccc1-c1noc(CCC(=O)N2CCN(c3cc(C)ccc3C)CC2)n1 | i | 48.7* | 14.0 | -36.7% | 6.7% | 63.8
CC(C)CNC(=O)c1cccc(NC(=O)c2ccc(Cl)c([N+](=O)[O-])c2)c1 | i | -7.1 | -111.6* | 2.5% | -28.5% | 4.3
NS(=O)(=O)c1ccc(CCNCc2ccccc2OCc2ccc(F)cc2)cc1 | i | -22.5 | -89.6* | -36.7% | -7.7% | ?
CC(C)(C)c1ccc(OCC(O)CNC(=O)c2ccccc2C(=O)O)cc1 (stereo not given) | i | 1.7 | 23.8 | 12.3% | -4.5% | 16.5
O=C1CN(C(=O)/C=C/c2ccccc2)CCN1 | i | 4.0 | -5.3 | 7.3% | -13.5% | 2.8
CCCCCCCCCCCCCC[N+](C)(C)Cc1ccccc1 | 35.5µM* | 9.3 | / | 35.5µM* | / | /
COc1ccc(Oc2nnnn2-c2ccccc2)cc1 | i | 9.4 | -20.0 | 29.3% | -5.0% | 4.7
SMILES | ATXN viability | DRD3 agonist | IL-1B inflam inh | ATXN2 expr inh | Integrin act MD | D3 antag
O=C1C=CC(=C(c2ccc(O)cc2)c2ccc(O)cc2)C=C1 | 15.8µM* | -3.5 | -100.0* | ? | -48.2% | 0.0
COc1cc(C(=O)Nc2ccc3c(c2)N(C(=O)CCN(C)C)c2ccccc2CC3)cc(OC)c1OC | ? | 19.1 | -59.9* | 5.5% | -29.5% | -0.2
CC1(C)NC(=O)N(CC(=O)OCC(=O)Nc2cccc(S(N)(=O)=O)c2)C1=O | i | 2.1 | 4.2 | / | 3.8% | 4.9
Clc1cccc(OCCN2CCNCC2)c1 | i | 26.4 | 8.8 | / | -22.1% | -20.6
COc1cnn(-c2ccccc2)c(=O)c1SCc1ccc(Cl)cc1Cl | i | -5.4 | -50.6* | -9.4% | 13.3% | -22.2
Cc1ccc(-c2nnc(COC(=O)c3cccs3)o2)cc1 | i | 4.5 | -1.9 | 24.0% | 38.7% | 20.0
Cc1ccccc1N=Cc1c(O)n(-c2nccs2)c(=O)c2ccccc12 | ? | 2.1 | -54.8* | 4.7% | 3.2% | 8.0
COc1cccc(/C=C(/C(=O)OCC(=O)NC2CCCC(C)C2C)c2ccccc2)c1 (stereo not given) | i | 5.3 | -65.2* | -11.3% | -28.9% | 10.5
CCCCCN1CSC(=S)N(Cc2ccccc2)C1 | ? | 6.9 | -95.3* | -29.8% | -34.3% | -4.8
OC(CNCC1(N2CCCCC2)CCCCC1)COc1ccc(Cl)cc1Cl (stereo not given) | ? | -3.5 | -90.6* | ? | -63.4% | -18.5
COc1ccc(-c2csc3ncnc(N4CCN(c5ccccc5)CC4)c23)cc1 | i | 0.6 | -22.1 | -22.7% | 18.5% | 22.5
CC(=NNC(=S)N1CCCCC1)c1ccccn1 | ? | -9.4 | -73.7* | / | -44.3% | -24.8
Cc1sc(NC(=O)c2ccco2)c(CN2CCN(c3ccc(F)cc3)CC2)c1C | i | -0.8 | -3.5 | 9.5% | -27.2% | 25.0
CCOc1ccc(OCC(O)CNC2CCN(Cc3ccccc3)CC2)cc1 (stereo not given) | i | -4.8 | ? | -8.7% | -51.8% | ?
CCOC(=O)c1cc2c(=O)n3ccccc3nc2n(Cc2ccco2)c1=NC(=O)c1ccc(OC)cc1 | / | 4.8 | 1.8 | -20.1% | 5.9% | 15.3
COc1ccc(OC)c(CN2CCN(c3ccccc3OC)CC2)c1 | i | -54.7 | -5.6 | -2.2% | 7.4% | -91.9*
CCn1c(=NC(=O)CS(=O)(=O)c2ccccc2)sc2cccc(OC)c21 | i | 3.0 | -59.1* | -8.6% | -38.2% | 22.4
CC(C)N(Cc1ccccc1)C(=O)COC(=O)c1cnc(Cl)c(Cl)c1 | / | -18.3 | -109.0* | ? | -16.4% | 2.3
COC(=O)c1ccc(C2C(C(=O)c3cc4ccccc4o3)=C(O)C(=O)N2CCN2CCOCC2)cc1 (stereo not given) | i | -8.5 | -10.0 | -2.3% | 10µM* | -20.4
O=C(NCCc1ccccc1)C1CCCN1C(=O)Nc1cccc(Cl)c1 (stereo not given) | ? | -4.4 | -8.5 | / | 16.3% | -73.1*
CN(C)CCCN(C(=O)c1sc2ccccc2c1Cl)c1nc2c(F)cccc2s1 | i | -7.9 | -8.4 | 4.8% | -11.6% | 1.5
CC1(C)C=Cc2c(c3c(c4c(=O)c(-c5ccc(O)cc5)coc24)OC(C)(C)CC3)O1 | / | 0.3 | ? | ? | -9.3% | 72.3
